PubChem BioAssay AID624330 (Southern Research Specialized Biocontainment Screening …, 2012)
The campaign covered roughly 340,000 compounds. About 2,100 (0.62%) were called active.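 How the source made its calls: active means first-screen hits whose inhibition reached a set limit at any dose in the follow-up dose series; inconclusive means inhibition above the set first-screen limit but never retested; inactive means the rest.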 These entries were drawn from the full list. Entries with a potency or affinity are not part of this list.

target: Rac GTPase-activating protein 1 (Homo sapiens) (UniProt Q9H0H5); test: blockers of MgcRacGAP-driven Rac1 GTP hydrolysis – biochemical, ADP Hunter fluorescence, primary and confirmatory, confirmation (AID 624330); settings: MgcRacGAP-stimulated Rac1 GTP hydrolysis, at 30 µM, stronger effect = higher value, GST-tagged Rac1 F28L mutant substrate;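 further: fluorescence reports GDP produced by GAP-driven GTP hydrolysis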
Sequence (Q9H0H5 whole entry, looked up): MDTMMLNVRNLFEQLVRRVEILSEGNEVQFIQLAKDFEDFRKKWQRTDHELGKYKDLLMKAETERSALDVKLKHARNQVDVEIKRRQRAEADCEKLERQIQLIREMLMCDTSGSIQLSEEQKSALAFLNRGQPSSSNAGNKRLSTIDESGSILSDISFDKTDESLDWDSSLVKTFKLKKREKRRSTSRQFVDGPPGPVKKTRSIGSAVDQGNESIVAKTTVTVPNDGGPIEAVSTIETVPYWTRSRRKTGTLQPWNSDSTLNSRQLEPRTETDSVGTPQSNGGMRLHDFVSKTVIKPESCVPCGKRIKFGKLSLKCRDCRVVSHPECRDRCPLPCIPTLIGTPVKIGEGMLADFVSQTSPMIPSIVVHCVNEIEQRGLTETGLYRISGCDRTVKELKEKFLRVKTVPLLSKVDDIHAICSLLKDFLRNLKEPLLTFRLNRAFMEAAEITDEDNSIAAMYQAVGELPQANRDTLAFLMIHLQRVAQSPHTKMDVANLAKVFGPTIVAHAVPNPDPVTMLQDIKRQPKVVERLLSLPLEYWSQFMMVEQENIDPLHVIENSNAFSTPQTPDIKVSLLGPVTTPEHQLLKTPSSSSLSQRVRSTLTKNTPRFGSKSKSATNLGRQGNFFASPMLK

inhibition, inactive:
Cc1cc(C)n(C(=O)c2c([N+](=O)[O-])cnn2C)n1 -7.87%
O=C(Cc1ccc(F)cc1)Nc1cccc2cccnc12 5.65%
Cc1ccc(Sc2cnccc2C#N)cc1 -14.2%
COC(=O)c1cc(C(=O)OCC(=O)N(C)C2CCS(=O)(=O)C2)cc([N+](=O)[O-])c1 (configuration not stated) -3.52%
CC1Sc2ccc(S(=O)(=O)N3CCC(C(=O)NCCc4ccccc4)CC3)cc2NC1=O (configuration not stated) 6.85%
COc1cc(C2NC(=O)NC(c3ccccc3)=C2C(C)=O)c(Br)c(Br)c1O (configuration not stated) 25.1%
CCOC(=O)c1cc(NC(=O)C2C3C=CC(O3)C2C(=O)O)cc(C(=O)OCC)c1 (configuration not stated) 6.71%
CN1CCN(S(=O)(=O)c2ccc(Oc3cccc(C(F)(F)F)c3)nc2)CC1 9.66%
O=c1c(Br)c(N2CCCCC2)cnn1-c1ccccc1 3.03%
CCc1cc(=O)oc2cc(OCC(=O)NCCN3CCOCC3)c(Cl)cc12 0.13%
CCOC(=O)c1sc(Nc2ccc(OCC)cc2)nc1C -3.93%
Cc1cc(=O)[nH]c(Nc2cccc(Cl)c2C)n1 3.14%
Clc1ccccc1Nc1nnc(-c2ccncc2)s1 12.4%
CCOc1ccc(Nc2nc3ccccc3c(=O)s2)cc1 4.2%
O=C(c1ccccc1)c1cnc(Nc2ccccc2Cl)s1 8.39%
Cc1ccc(Nc2nc3c(s2)CCC3)c(C)c1 9.23%
Cc1ccc(Nc2nc3ccccc3s2)c(C)c1 7.17%
Cc1c(Cl)cccc1Nc1ccccc1C(=O)O 3.44%
N#CC1(Nc2ccc(S(N)(=O)=O)cc2)CCCC1 2.96%
Cc1ccc2c(C(=O)CN3CCCCC3)c(C)[nH]c2c1 3.73%
COC(=O)c1cc(C(=O)Nc2nnc(C3CC3)s2)cc([N+](=O)[O-])c1 11.3%
O=C(CSc1ccc(Br)cc1)NCC1(N2CCCCC2)CCCCC1 5.48%
CCC1(CC)NC(=O)N(CC(=O)OC(C)C(=O)Nc2ccccc2OC)C1=O (configuration not stated) 1.87%
COc1ccc(C(=O)N2CCC(CCC(=O)Nc3cccc(C)c3)CC2)cc1 5.31%
COc1ccc(N2CCN(C(=S)Nc3cccc(C)c3)CC2)cc1 14.2%
CCc1ccc(NC(=O)NCC2CCN(c3ccc(OC)cc3)C2)cc1 (configuration not stated) 10.4%
COc1ccc(N2CCC(CNC(=O)Nc3ccc(Cl)cc3)C2)cc1 (configuration not stated) 23.3%
CCOc1ccc(NC(=O)NCC2CCN(c3ccc(OC)cc3)C2)cc1 (configuration not stated) 5.23%
CCc1cccc(C)c1NC(=S)NCC1CCN(c2ccc(OC)cc2)C1 (configuration not stated) 26.6%
COc1ccc(N2CCC(CNC(=O)Nc3ccc(C)c(C)c3)C2)cc1 (configuration not stated) 36.2%
COc1ccc(N2CCC(CNC(=S)Nc3c(C)cc(C)cc3C)C2)cc1 (configuration not stated) 23.7%
COCC(C)n1c(C)cc(C(=O)CN2c3cccc4cccc(c34)S2(=O)=O)c1C (configuration not stated) 6.1%
O=C(CN(Cc1ccc(Br)cc1)S(=O)(=O)c1ccccc1)NCc1ccccn1 11.6%
C/C(=N\NC(=O)CSc1nc2ccccc2s1)c1cccnc1 2.25%
COc1cc(OC)c(NC(=O)CCNS(=O)(=O)c2ccc3c(c2)CC(C)N3C(C)=O)cc1Cl (configuration not stated) -10.2%
COc1cc(/C=N/NC(=O)c2c(C)nc3ccc(Cl)cn23)cc(OC)c1OC 0.19%
COc1ccc(NC(=O)c2ccc(CN3CCc4ccccc4C3)cc2)cc1OC 4.51%
COc1ccc(C(=O)/C=C/c2ccc(O)cc2)c(O)c1C/C=C(\C)CCC=C(C)C 1.5%
COc1ccc(C(=O)/C=C/c2ccc(O)cc2)c(O)c1CC=C(C)C 7.57%
CCCOc1ccc(OCCN2CCCC(C)C2)cc1 (configuration not stated) 20%
O=C(CSc1ncnc2sccc12)NCc1ccc2c(c1)OCO2 4.24%
Nc1cccc([N+](=O)[O-])c1 0.03%
O=[N+]([O-])c1cccc(S(=O)(=O)c2cccc([N+](=O)[O-])c2)c1 4.34%
CN(C)c1ccc(/C=N/NC(=O)c2ccc3c(c2)OCO3)cc1 16.6%
Cc1c(F)cccc1NS(=O)(=O)c1ccc2c(c1)n(C)c(=O)c(=O)n2C -0.09%
Cc1c(CN2CCC(C(=O)Nc3cccc(-c4cccc(Cl)c4)c3)CC2)cnn1C 11.7%
Cn1c(SCc2ccccc2)nc2c1c(=O)[nH]c(=O)n2C -7.97%
C#CCNC(=O)C1=C[C@@H](C(C)(C)C)C[C@@H](OCc2ccc(CO)cc2)O1 7.54%
O=c1cc(-c2ccc(O)c(O)c2)oc2ccc3ccccc3c12 2.51%
O=c1cc(-c2ccccc2)oc2cccc(O)c12 0.53%
COc1ccc(-c2cc(=O)c3c(O)cc(O)cc3o2)cc1 -5.2%
O=c1cc(-c2ccc(O)cc2)oc2cc(O)cc(O)c12 14.4%
COc1cccc(/C=C/C(=O)OCC(=O)Nc2nnc(-c3ccccc3)o2)c1 4.25%
Cc1c(NC(=O)c2ccc(S(=O)(=O)Nc3ccccc3F)cc2)c(=O)n(-c2ccccc2)n1C 4.66%
Cc1c(C=O)c2ccccc2n1CC(=O)N1CCc2ccccc2C1 10.2%
O=C(CC(c1ccccc1)c1ccccc1O)NCc1ccco1 (configuration not stated) 15.2%
O=C1c2ccccc2OCOc2ccccc21 2.81%
O=S1c2ccccc2Oc2ccccc21 -3.3%
CCCCn1c(CN2C(=O)c3ccccc3C2=O)nc2ccccc2c1=O 4.82%
CCOC(=O)C1CCCN(S(=O)(=O)c2ccc3ccccc3c2)C1 (configuration not stated) 3.67%
CCOc1ccc(NC(=O)C(C)NC(=O)c2ccccc2Cl)cc1S(=O)(=O)N1CCCC1 (configuration not stated) -0.23%
COC(=O)c1c(NC(=O)CSc2nccn2C)sc(C)c1C -3.2%
